Common to all, as to assay: log2 ratio of Biotin-Ahx-Ub-VS probe labelling (fragment/DMSO); higher = less target engagement (more negative = stronger competition), active = hit call of the paper (q ≤ 0.05, log2 ratio ≤ -1)
What all share (details): compound concentration: 200 uM; treatment time: 3 h

For assay [1], the target named is T1, USP19 (UniProt O94966).
T1 sequence (whole entry): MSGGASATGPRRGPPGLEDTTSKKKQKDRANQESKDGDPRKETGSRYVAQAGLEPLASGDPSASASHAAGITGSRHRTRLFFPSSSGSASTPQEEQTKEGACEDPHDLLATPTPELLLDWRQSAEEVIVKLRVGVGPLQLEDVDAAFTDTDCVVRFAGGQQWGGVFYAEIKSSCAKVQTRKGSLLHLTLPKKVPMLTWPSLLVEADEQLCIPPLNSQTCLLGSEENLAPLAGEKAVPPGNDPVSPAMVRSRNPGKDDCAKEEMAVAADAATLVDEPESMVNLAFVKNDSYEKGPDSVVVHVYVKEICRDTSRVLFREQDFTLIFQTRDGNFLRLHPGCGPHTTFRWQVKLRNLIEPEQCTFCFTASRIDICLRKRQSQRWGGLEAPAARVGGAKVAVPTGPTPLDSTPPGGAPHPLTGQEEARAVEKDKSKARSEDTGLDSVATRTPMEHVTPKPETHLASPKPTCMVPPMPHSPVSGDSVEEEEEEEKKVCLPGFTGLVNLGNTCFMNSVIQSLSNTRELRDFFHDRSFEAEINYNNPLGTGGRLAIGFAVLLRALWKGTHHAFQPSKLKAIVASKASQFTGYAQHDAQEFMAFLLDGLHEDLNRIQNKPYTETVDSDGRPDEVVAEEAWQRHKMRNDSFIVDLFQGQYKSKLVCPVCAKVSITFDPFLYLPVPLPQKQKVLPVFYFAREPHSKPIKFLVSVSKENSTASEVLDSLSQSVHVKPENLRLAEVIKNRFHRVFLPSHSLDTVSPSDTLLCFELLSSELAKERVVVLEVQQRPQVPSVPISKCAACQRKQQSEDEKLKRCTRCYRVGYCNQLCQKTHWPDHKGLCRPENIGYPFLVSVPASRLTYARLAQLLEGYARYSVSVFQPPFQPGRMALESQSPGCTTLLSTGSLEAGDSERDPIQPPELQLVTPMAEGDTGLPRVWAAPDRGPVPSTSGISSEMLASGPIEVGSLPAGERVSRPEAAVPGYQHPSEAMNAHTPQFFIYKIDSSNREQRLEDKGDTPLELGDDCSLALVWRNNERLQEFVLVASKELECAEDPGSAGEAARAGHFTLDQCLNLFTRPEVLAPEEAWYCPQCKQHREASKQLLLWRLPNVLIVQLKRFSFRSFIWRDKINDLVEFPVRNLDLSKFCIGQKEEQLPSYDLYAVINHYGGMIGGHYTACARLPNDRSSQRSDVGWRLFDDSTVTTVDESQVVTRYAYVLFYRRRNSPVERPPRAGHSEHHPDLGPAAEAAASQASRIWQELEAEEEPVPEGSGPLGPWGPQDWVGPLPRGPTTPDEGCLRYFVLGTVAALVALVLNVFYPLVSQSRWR
An outline of the steps: (§1)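 Labelled DUBs from HEK293T lysate were NeutrAvidin-enriched, digested with LysC and trypsin, and run by diaPASEF LC-MS/MS. Before that, each 495 µg sample in Tris/CHAPS/IGEPAL buffer with protease inhibitors was treated in triplicate with fragment at 200 µM or vehicle for 3 h, then with Biotin-Ahx-Ub-VS at 0.5 µM final for 1 h. Values are average log2 ratios of fragment over vehicle by unpaired t-test, based on global-median-normalised Spectronaut label-free quantities from proteins with ≥2 unique peptides.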

Assay [2] deals with USP24 (UniProt Q9UPU5). Summed up:
as §1

Assay [3] addresses T2, USP25 (UniProt Q9UHP3).
T2 sequence (whole entry): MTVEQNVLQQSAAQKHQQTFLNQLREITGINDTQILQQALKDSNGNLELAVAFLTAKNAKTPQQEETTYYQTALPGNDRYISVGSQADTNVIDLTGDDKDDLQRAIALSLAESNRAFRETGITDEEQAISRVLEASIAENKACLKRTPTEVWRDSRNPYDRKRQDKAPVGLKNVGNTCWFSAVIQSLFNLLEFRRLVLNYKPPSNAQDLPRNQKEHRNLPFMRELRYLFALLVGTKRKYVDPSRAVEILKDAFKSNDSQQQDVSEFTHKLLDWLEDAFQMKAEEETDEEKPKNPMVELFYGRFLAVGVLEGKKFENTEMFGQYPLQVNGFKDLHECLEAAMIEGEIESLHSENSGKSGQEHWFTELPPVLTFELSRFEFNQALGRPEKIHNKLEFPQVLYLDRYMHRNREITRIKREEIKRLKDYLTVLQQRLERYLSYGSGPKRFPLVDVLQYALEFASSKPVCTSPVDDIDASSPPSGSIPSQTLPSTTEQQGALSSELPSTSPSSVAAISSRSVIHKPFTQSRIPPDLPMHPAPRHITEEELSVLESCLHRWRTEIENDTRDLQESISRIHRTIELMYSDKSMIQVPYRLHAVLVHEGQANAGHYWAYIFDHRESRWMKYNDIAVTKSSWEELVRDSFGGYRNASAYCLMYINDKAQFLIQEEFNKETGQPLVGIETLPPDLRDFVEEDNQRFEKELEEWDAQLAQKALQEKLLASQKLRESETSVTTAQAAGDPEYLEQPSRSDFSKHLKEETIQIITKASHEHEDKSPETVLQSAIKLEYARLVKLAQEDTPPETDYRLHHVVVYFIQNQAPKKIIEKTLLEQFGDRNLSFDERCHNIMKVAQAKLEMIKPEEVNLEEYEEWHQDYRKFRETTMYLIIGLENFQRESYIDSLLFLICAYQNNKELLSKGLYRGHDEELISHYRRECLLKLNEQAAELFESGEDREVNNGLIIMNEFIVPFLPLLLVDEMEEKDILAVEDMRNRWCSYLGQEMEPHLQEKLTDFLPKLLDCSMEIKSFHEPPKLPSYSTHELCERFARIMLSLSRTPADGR
An outline of the steps: as §1

The target of assay [4] is T3, USP28 (UniProt Q96RU2).
T3 sequence (whole entry): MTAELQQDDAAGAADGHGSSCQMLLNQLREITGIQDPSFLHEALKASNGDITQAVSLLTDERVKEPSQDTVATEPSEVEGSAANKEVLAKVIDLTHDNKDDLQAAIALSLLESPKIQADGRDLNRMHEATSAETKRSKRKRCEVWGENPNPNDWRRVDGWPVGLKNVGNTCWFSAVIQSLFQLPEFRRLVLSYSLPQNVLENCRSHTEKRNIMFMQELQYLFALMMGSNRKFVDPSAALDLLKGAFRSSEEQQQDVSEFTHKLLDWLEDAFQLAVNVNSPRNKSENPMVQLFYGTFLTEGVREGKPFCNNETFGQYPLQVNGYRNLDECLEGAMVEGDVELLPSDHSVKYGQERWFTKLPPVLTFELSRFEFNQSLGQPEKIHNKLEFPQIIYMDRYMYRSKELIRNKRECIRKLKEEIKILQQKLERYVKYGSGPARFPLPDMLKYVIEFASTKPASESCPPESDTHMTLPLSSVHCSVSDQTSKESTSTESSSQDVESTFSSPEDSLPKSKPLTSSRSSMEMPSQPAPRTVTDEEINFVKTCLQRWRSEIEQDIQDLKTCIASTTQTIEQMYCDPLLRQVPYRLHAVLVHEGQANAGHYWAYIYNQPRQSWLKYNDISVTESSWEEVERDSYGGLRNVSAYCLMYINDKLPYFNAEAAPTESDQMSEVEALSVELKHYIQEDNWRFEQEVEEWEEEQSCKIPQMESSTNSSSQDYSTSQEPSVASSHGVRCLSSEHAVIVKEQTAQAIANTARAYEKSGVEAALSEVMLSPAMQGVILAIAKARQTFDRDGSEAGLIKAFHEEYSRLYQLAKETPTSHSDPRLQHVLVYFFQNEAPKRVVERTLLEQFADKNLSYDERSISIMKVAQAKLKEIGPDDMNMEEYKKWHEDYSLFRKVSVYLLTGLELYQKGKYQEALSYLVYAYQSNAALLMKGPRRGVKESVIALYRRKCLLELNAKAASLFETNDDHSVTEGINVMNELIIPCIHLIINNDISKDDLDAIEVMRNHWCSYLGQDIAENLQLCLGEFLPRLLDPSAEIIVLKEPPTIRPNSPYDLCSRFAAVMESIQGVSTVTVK
Summed up:
as §1

Unmarked numbers belong to inactive results.

Sequence of USP24 (Q9UPU5 whole entry): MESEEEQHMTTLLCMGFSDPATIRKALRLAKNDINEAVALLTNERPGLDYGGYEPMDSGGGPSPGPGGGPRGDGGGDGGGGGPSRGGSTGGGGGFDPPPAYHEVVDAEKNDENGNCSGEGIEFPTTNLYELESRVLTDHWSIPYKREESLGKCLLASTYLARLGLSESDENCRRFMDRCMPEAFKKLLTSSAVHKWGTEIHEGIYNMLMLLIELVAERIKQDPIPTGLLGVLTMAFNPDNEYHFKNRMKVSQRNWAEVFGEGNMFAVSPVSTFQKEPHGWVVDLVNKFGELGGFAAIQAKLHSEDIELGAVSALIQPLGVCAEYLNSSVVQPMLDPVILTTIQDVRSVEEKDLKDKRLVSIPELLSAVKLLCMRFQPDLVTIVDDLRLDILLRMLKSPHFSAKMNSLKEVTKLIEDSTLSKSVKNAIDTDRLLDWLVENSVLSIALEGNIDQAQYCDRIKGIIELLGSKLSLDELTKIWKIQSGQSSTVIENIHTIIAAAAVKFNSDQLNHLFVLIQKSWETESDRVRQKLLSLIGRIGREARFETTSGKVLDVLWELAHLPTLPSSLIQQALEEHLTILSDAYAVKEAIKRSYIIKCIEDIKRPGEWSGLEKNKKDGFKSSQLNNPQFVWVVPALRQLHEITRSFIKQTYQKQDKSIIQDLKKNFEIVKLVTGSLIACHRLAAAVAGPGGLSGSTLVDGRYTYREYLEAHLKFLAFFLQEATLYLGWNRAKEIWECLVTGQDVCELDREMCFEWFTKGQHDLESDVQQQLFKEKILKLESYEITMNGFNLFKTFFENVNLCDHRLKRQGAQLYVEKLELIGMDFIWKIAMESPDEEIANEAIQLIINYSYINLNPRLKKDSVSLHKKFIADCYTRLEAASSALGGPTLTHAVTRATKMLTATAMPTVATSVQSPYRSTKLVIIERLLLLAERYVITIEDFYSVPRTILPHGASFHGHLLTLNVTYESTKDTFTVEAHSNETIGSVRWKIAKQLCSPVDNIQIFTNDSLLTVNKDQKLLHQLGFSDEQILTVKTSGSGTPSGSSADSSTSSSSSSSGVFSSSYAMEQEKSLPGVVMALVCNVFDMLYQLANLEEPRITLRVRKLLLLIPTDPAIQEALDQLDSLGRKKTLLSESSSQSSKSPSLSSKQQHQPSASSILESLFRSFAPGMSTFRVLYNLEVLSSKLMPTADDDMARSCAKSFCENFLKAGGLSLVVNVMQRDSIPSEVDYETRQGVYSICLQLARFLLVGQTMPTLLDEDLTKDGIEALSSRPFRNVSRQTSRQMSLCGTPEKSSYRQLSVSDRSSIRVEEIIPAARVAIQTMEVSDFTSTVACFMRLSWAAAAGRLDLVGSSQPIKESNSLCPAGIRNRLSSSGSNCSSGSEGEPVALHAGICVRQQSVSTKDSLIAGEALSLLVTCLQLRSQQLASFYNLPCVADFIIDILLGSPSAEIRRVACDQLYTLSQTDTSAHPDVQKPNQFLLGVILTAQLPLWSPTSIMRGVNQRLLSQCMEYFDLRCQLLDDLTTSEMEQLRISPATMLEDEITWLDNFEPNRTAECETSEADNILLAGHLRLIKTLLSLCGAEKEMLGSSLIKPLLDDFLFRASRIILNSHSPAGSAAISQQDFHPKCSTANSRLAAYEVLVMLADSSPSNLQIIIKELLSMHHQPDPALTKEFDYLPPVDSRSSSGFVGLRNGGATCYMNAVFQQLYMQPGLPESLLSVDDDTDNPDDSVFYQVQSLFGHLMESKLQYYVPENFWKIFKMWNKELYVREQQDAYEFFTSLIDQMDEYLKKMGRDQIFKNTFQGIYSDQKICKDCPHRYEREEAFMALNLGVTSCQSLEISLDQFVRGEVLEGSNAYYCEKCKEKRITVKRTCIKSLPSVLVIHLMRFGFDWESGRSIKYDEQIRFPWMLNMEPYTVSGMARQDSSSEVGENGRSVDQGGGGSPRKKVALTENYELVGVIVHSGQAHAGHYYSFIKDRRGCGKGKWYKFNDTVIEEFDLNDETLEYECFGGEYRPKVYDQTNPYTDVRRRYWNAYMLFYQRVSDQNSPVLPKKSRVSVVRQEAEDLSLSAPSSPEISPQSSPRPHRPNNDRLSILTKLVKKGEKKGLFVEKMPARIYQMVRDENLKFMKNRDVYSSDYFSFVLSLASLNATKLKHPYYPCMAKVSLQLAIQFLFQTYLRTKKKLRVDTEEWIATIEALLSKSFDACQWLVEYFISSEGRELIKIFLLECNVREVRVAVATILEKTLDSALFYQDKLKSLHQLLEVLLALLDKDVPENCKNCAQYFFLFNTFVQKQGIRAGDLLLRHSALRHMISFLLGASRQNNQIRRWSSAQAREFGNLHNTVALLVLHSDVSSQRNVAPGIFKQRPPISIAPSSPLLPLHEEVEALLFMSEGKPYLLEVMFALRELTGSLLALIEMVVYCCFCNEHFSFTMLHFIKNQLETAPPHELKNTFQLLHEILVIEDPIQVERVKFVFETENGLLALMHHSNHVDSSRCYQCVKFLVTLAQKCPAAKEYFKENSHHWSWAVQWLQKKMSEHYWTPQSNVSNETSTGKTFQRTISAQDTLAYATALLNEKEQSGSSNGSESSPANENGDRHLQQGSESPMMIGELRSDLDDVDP

Consider `CC1Cc2ccccc2N1C(=O)CCl` (centres undefined), for which the “log2 ratio of Biotin-Ahx-Ub-VS probe labelling” value is -0.643 in assay [1], -1.61 (active) in assay [2], -0.876 in assay [3] and -0.929 in assay [4].

The record behind these values is the supplement of paper PMC11732987, “Enantioselective OTUD7B fragment discovery through chemoproteomics screening and high-throughput optimisation” (Communications Chemistry, 2025).
